This note sets out measurements from PubChem BioAssay AID1259415 (National Center for Advancing Translational Sciences (NCATS), 2018).

The campaign covered roughly 410,000 compounds. About 18,000 (4.4%) were called active. Not shown: some 7% with an inconclusive outcome. This is one part of a sample in which actives are shown more often than they occur. Unmarked numbers belong to inactive results. Cut-off read from the data, not from the text of the source: active = activity change below about -60%; inconclusive = no clear call, values can overlap the other calls; inactive = above about -39%.
% is set by controls: 0 for no effect and ±100 for the full control effect.

This assay is described as follows: qHTS Assay for inhibitors of the human cytomegalovirus (HCMV). Particulars: HFF cells, HCMV-luciferase reporter, 72 h; at 57.5 µM; active compounds read low. Summed up:
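Screen run at 2 compound doses on HFFs infected with reporter HCMV, MOI 1 PFU/cell. Luciferase activity from cell lysates at 72 h post infection gave inhibition relative to buffer-only and Salinomycin wells.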
(In qHTS, concentration-response curves come from the screen itself.)
On to `CCNC(=S)Nc1ccc2c(c1)c(=O)n(C)n2Cc1ccc(Cl)cc1`, for which the activity change, negative = inhibition was -4.48%. With `Cc1ccc(C(NC(=O)C2CCN(CCOc3ccc(Cl)cc3Cl)CC2)c2ccccn2)cc1` (stereo unspecified), the activity change, negative = inhibition was 23.2%.

In the case of `COc1ccccc1NC(=O)CN1C(=O)c2ccccc2Sc2ccc(C(=O)N3CCCC3)cc21`, the activity change, negative = inhibition was 14.4%. For the compound `CCOC(=O)c1c(C)n(S(=O)(=O)c2ccc(C)cc2C)c2ccc(NS(=O)(=O)c3ccc(C)cc3C)cc12`, the activity change, negative = inhibition is 37%.

For the compound `CCOc1ccc(-c2cn(S(=O)(=O)c3cccc4nsnc34)nc2N)cc1`, the activity change, negative = inhibition is -29.7%. Take `CCOc1cccc(=NC2CCCCC2)c2c(C)[nH]c(C)c12`: the activity change, negative = inhibition was -110% (active). On to `CSc1ccc(CCNC(=O)c2cnn(-c3ccccc3)c2-n2cccc2)cc1`, for which the activity change, negative = inhibition was -13.5%. For the compound `CCC(=O)N1CCc2cc(CNC(=O)Nc3ccccc3Cl)ccc21`, the activity change, negative = inhibition was 38.6%. `CCC(=O)c1ccc(OCC(=O)N2CCN(CC(=O)Nc3ccc(C)cc3)CC2)cc1`: the activity change, negative = inhibition was 6.75%. `COC(=O)c1ccccc1NS(=O)(=O)c1ccc2c(c1)CCCN2C(C)=O`: the activity change, negative = inhibition was -2.94%. As for `O=C(NNC(=O)c1ccco1)Nc1ccccc1`, the activity change, negative = inhibition was -62% (active). Then `COc1ccccc1N1CCN(C(=O)c2ccc(NC3=NC4CS(=O)(=O)CC4S3)cc2)CC1` (stereo unspecified), with -1.18%. Turning to `COc1ccc(NC(=O)CSc2nccn2C2CCCC2)cc1OC`, the activity change, negative = inhibition was -35.1%.

As to `COc1ccc(-c2c3c(=O)n(C)c(=O)n(C)c3c3c(C)nc4ccccc4n23)cc1`, the activity change, negative = inhibition was 6.41%. Then `Cc1ccc(Nc2nc(CSc3nnc(-c4ccncc4)n3-c3ccccc3C)cs2)cc1`, with -86.5% (active); and `CC(=O)N1CCC(C(=O)OCc2ccc(Cl)cc2)(c2ccccc2)CC1`, with 7.78%; and `CCCCOc1ccc(N(CC(=O)NCC2CCCO2)C(=O)CCC(=O)Nc2cc(C)ccn2)cc1` (stereo unspecified), with 36.3%. Then `CC1=C(C(N)=O)C(c2ccc3c(c2)OCO3)n2nc(-c3cccc(C)c3)nc2N1` (stereo unspecified), with 78%. Take `COc1cc(C(=O)N2CCC(c3ccncc3)CC2)cc(OC)c1OC`: the activity change, negative = inhibition was 18%. In the case of `COc1cc(C(=O)Nc2ccc(-n3c(C)nc4ccccc4c3=O)cc2)cc(OC)c1OC`, the activity change, negative = inhibition is -1.41%.

For `CCCCN(CC)C(=O)CN(C)S(=O)(=O)c1cccc2nsnc12`, the activity change, negative = inhibition is 0.246%.

With `COc1ccc(-c2noc(CCC(=O)N3CCN(c4cccc(C)c4)CC3)n2)cc1`, the activity change, negative = inhibition was 1.95%. For `CC1=CC(C)(C)NC(=S)N1NC(=O)c1ccccc1Cl`, the activity change, negative = inhibition is 38.2%. `CCC1CN(S(=O)(=O)c2cc(-c3cc(C)no3)ccc2C)c2cc(C)ccc2O1` (stereo unspecified): the activity change, negative = inhibition was -36.6%. Then `NN=C(NN=Cc1ccccc1)c1ccccc1`, with 49.5%; and `COc1cc(OC)cc(-c2cc3ccc(F)cc3cn2)c1`, with 59.6%.

With `CCN(CC)CCNC(=O)c1ccc(NC(=O)c2c(F)cccc2Cl)cc1`, the activity change, negative = inhibition is -23.1%. On to `Cc1ccccc1C(CC(=O)c1cccs1)C(C#N)C#N` (stereo unspecified), for which the activity change, negative = inhibition is -89.2% (active).

In the case of `COc1ccc(CCNc2nc(-c3ccc(F)cc3)cc(C(F)(F)F)n2)cc1OC`, the activity change, negative = inhibition is -24.7%.

Regarding `COc1ccc(CNc2ncnc3ccccc23)cc1`, the activity change, negative = inhibition is -91.4% (active). Then `Cc1ccc(N(CC(=O)NCC(C)c2ccccc2)S(=O)(=O)N(C)C)cc1` (stereo unspecified), with -6.91%; and `Cc1ccc(/C=N/NC(=S)NC2CCCCC2)o1`, with -8.71%. As to `CCOc1ccccc1C(=O)Nc1ccc(S(=O)(=O)N2CCCCC2c2cccnc2)cc1` (stereo unspecified), the activity change, negative = inhibition was -33.6%. Then `COc1cc(OC)cc(C(=O)Nc2cc3nn(-c4ccccc4)nc3cc2Cl)c1`, with 99.1%. Turning to `Cc1cc(O)c(C(c2ccccc2)N2CCN(c3ccccc3F)CC2)c(=O)n1Cc1ccco1` (stereo unspecified), the activity change, negative = inhibition was 11.6%. Then `Cc1cc(F)ccc1NC1(c2ccccc2)C(=O)c2ccccc2C1=O`, with 6.52%; and `CC(C)(C)c1ccc(C(=O)Nc2ccc3c(c2)CCCN3C(=O)c2cccs2)cc1`, with -80.2% (active); and `OC[C@@H]1CN(Cc2cccs2)C[C@H](n2cnc3c(Nc4ccccc4)ncnc32)O1`, with -28.3%. Regarding `Cn1c(=O)n(C)c2cc(C(=O)Nc3ccc4c(c3)OCO4)ccc21`, the activity change, negative = inhibition is -96.3% (active).

As for `CCOC(=O)C1SC2(C(F)(F)C(F)F)CC1(O)c1c(c(OC)c3occc3c1OC)O2` (stereo unspecified), the activity change, negative = inhibition was -23.2%. Regarding `COc1ccc2c(Sc3ccc(C)cc3)c(C(=O)NC(C)c3ccccc3)[nH]c2c1` (stereo unspecified), the activity change, negative = inhibition was -4.72%.

Turning to `COc1ccc(CCn2c(=N)c(C(=O)NCc3ccco3)cc3c(=O)n4cccc(C)c4nc32)cc1`, the activity change, negative = inhibition is -83.4% (active). On to `Cn1c(=O)[nH]c(=O)c2c1nc(NCCc1ccccc1)n2Cc1ccc(F)cc1`, for which the activity change, negative = inhibition was 26.5%.

Turning to `O=C(NCc1ccc(Cl)cc1)c1ccc2c(c1)nnn2C1CCCC1`, the activity change, negative = inhibition was -1.14%. `COc1ccc(CN2CCNC(=O)C2CC(=O)NCc2cn[nH]c2-c2ccccc2)c(F)c1` (stereo unspecified): the activity change, negative = inhibition is -65.5% (active). As to `Cc1ccc(S(=O)(=O)N2CCN(c3ncnc4ccccc34)CC2)cc1`, the activity change, negative = inhibition was -87.3% (active).

`CC(C)S(=O)(=O)c1oc(-c2ccc(F)cc2)nc1S(=O)(=O)c1ccc(F)cc1`: the activity change, negative = inhibition is -98.8% (active). For the compound `C/C(=N\NC(=O)Cc1ccccc1[N+](=O)[O-])c1cccnc1`, the activity change, negative = inhibition is 44.6%. Then `Cc1ccc2onc(CC(=O)N3CCN(c4ccc(Cl)cc4)CC3)c2c1`, with -15.9%; and `COCCCNC(=S)NNC(=O)C(O)(c1ccccc1)c1ccccc1`, with -17.8%; and `CC(C)(C)C(=O)CCN1C(=O)C2(OCCO2)c2ccccc21`, with 1.52%. Turning to `COc1ccc(CNC(=O)c2ccc3c(c2)nc2n3CCOC2)c(OC)c1`, the activity change, negative = inhibition was 2.67%. Then `COc1ccc(CC(=O)N2CC3ON=C(c4c(F)cccc4Cl)C3C2)cc1OC` (stereo unspecified), with -61.7% (active); and `COc1ccc(CCNC(=O)COC(=O)Cc2cc(OC)c(OC)c(OC)c2)cc1`, with -11.8%. As for `CCC(=O)Nc1ccc(C)cc1-c1nc2ccccc2n(Cc2ccccc2)c1=O`, the activity change, negative = inhibition was 13.6%. Take `COc1ccc(NC(=O)Cn2c(=O)n(CCC(C)C)c(=O)c3cccnc32)cc1Cl`: the activity change, negative = inhibition was -4.37%. Then `Cc1ccc(C)n1-c1nnc(N2CCC(C(=O)NCc3ccc(F)cc3)CC2)s1`, with 29.6%. Take `Cc1ccc(S(=O)(=O)N2CCCCC2)cc1NC(=O)[C@@H]1CCCN1C(=O)c1cccs1`: the activity change, negative = inhibition was 0%. As for `CCCS(=O)(=O)c1ncc(Cl)c(C(=O)Nc2scc(-c3ccccc3)c2C(=O)OCC)n1`, the activity change, negative = inhibition was -98.8% (active).

As for `COc1cccc(C(=O)N2CCCC(CCC(=O)NCc3ccc(F)c(F)c3)C2)c1` (stereo unspecified), the activity change, negative = inhibition is 34.9%. Consider `COc1ccccc1N1CCN(CCCNC(=O)c2cnn(-c3ccccc3Cl)c2C2CCN(C(=O)OC(C)(C)C)CC2)CC1`, for which the activity change, negative = inhibition is -12.2%. Turning to `CCOC(=O)c1ccccc1NC(=O)c1sc2nc(-c3ccc(F)cc3)cn2c1C`, the activity change, negative = inhibition was -4.65%. Then `O=C(OCCN1CCOCC1)C1(c2ccccc2)CCCCC1`, with -71.6% (active); and `O=C(CSc1ccsc1[N+](=O)[O-])N1CCCCC1`, with 3.43%.

With `CCOC(=O)C1CCCN(C(=O)Cn2ncc3c(C)n(Cc4ccc(F)cc4)c(C)c3c2=O)C1` (stereo unspecified), the activity change, negative = inhibition was -24.7%. `CCNS(=O)(=O)c1ccc(CCC(=O)N2CCN(c3ccc(OC)cc3)CC2)cc1`: the activity change, negative = inhibition is -33.4%. For the compound `Cc1cc(-c2ccccc2)n2nc(-c3ccccc3)cc2n1`, the activity change, negative = inhibition was -2.35%. Then `CCC(C)(C)c1ccc(Oc2ccc(NC(=O)COC(=O)C3=COCCO3)cc2)cc1`, with -70.9% (active); and `Cc1ccsc1C1C(C#N)=C(N)OC2=C1C(=O)CC(C)C2` (stereo unspecified), with 68.7%; and `Cn1c(COc2ccccc2C(C)(C)C)nc2ccccc21`, with -14.6%. As for `CCOc1cc(C(=O)OCC(=O)Nc2cccc(C)c2)ccc1OCC(=O)N1CCOCC1`, the activity change, negative = inhibition was -3.23%. Turning to `O=C(CC(NCc1cccnc1)C(=O)O)Nc1ccc(O)cc1` (stereo unspecified), the activity change, negative = inhibition is 5.47%.

Turning to `Cc1cc(C)c(-c2csc(NC(=O)CCCc3nc4ccccc4c(=O)[nH]3)n2)c(C)c1`, the activity change, negative = inhibition was -72.6% (active).

Regarding `C=CCNC(=S)NNC(=O)c1ccc(Br)o1`, the activity change, negative = inhibition was -7.15%. Then `C=CC[n+]1c(-c2ccc(C)cc2)csc1NNC(=O)Nc1ccccc1`, with -69.2% (active). `CCOc1ccccc1NC(=O)C1=C(C)Nc2ncnn2C1c1ccc(NC(C)=O)cc1` (stereo unspecified): the activity change, negative = inhibition is 4.88%. Then `Cc1occc1C(=O)NC1CCCN(Cc2ccc(CC(C)C)cc2)C1` (stereo unspecified), with -69.3% (active); and `CC(C)(C)OC(=O)C[C@H]1C/C=C\C[C@@H](CC(=O)N[C@H](CO)Cc2ccccc2)C(=O)NC[C@@H](c2ccccc2)OC1=O`, with -8.79%. As to `Cc1c(Cl)cccc1NC(=O)C1CCCN(c2ncnc3onc(C)c23)C1` (stereo unspecified), the activity change, negative = inhibition was 4.4%. With `COc1cccc(NC(=O)CSC2=Nc3ccccc3C3=NC(CC(=O)NC4CCCCC4)C(=O)N23)c1` (stereo unspecified), the activity change, negative = inhibition was 14%. `CC(NC(=O)c1ccco1)c1ccc2c(c1)OCO2` (stereo unspecified): the activity change, negative = inhibition is 11.5%. Turning to `Cc1cc(NC(=O)C2CCC(CNS(=O)(=O)c3ccc(Br)s3)CC2)ccc1Br` (stereo unspecified), the activity change, negative = inhibition was -4.58%.

With `COc1cccc(C(=O)c2sc3nc(-c4ccccc4)cc(C(F)(F)F)c3c2N)c1`, the activity change, negative = inhibition is 7.18%. Consider `Cc1ccc(NC(=O)N2CCC(c3nc4c(nnn4Cc4c(F)cccc4Cl)c(=O)[nH]3)CC2)cc1`, for which the activity change, negative = inhibition is -65.5% (active). With `CC(C)(C(=O)Nc1ccccc1)n1cc(NC(=O)c2cc(F)cc(F)c2)cn1`, the activity change, negative = inhibition was 9.36%. `Cc1cccc(OCCNC(=S)NC(=O)c2cccnc2)c1`: the activity change, negative = inhibition was -37.9%.

Turning to `O=C(Nc1cccc(-c2nc3ccccc3o2)c1)c1cccc(Br)c1`, the activity change, negative = inhibition is -11.9%. Turning to `COc1cccc(-n2cc(C(=O)NCc3cccc(Cl)c3)c3ccccc3c2=O)c1`, the activity change, negative = inhibition is -23.6%. Turning to `O=c1o[nH]c(-c2ccccc2)c1N=Nc1c(F)cccc1Cl`, the activity change, negative = inhibition was -12.9%. As for `CCOC(=O)c1ccc(-c2ccc(/C=C(\C#N)C(=O)Nc3ccc(C)cc3)o2)cc1`, the activity change, negative = inhibition is 31.4%. Then `Cc1ccc(-n2nc3c(=O)n(C(C)C(=O)NCc4ccc5c(c4)OCO5)nc(C)c3c2C)cc1` (stereo unspecified), with -83.4% (active).
